We go through 57 compounds from article PMC6212833.

Over roughly 2,000 compounds, “B-score” has its median near -0.0024; the highest 2% begin near 4. The entries come from a sample that favours the highest values as a whole.

In this assay the test system is Balamuthia mandrillaris (ATCC PRA-291) trophozoites, axenic culture. In words: primary screen, b score. As to conditions: 20 µM. The procedure, abridged:
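Trophozoites (3,000/well) in axenic medium exposed to library drugs at 20 µM in 0.2% DMSO for 72 h; viability by CellTiter Glo luminescence at 2, 4 and 8 h. Controls: vehicle and freeze-thaw amoeba lysate; B-score corrects row, column and edge effects.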
For `CCOC(=O)C1=C[C@@H](OC(CC)CC)[C@H](NC(C)=O)[C@@H](N)C1`, the B-score was -0.221.
In the case of `Cc1c(-c2cnccn2)ssc1=S` it was 1.58; in that of `Cc1c(NC(C)C)c(=O)n(-c2ccccc2)n1C`, -2.14; in that of `Cc1c(N(C)C)c(=O)n(-c2ccccc2)n1C`, 2.34.
In the case of `Cc1c(NC(=O)c2cccnc2)c(=O)n(-c2ccccc2)n1C` it was 12.5; in that of `CNC[C@H](O)[C@@H](O)[C@H](O)[C@H](O)CO` [757068-L2], 1.95; in that of `C[C@]1(Cn2ccnn2)C(C(=O)O)N2C(=O)CC2S1(=O)=O` (stereo partly drawn), -2.49.
Consider `OC(CCN1CCCCC1)(c1ccccc1)C1CCCCC1` (stereo not drawn), for which the B-score was 0.407.
Consider `COc1c(N2CCNC(C)C2)c(F)cc2c(=O)c(C(=O)O)cn(C3CC3)c12` (stereo not drawn), for which the B-score is 0.0884.
As to `C[C@@H]1CN(c2c(F)c(F)c3c(=O)c(C(=O)O)cn(C4CC4)c3c2F)C[C@H](C)N1`, the B-score is reported as -1.44.
`CC[n+]1c(-c2ccccc2)c2cc(N)ccc2c2ccc(N)cc21` had a B-score of 3.74.
`C[n+]1c2cc(N)ccc2cc2ccc(N)cc21` gave a B-score of 20.4.
`Nc1ccc2cc3ccc(N)cc3nc2c1` had a B-score of 1.36.
In the case of `O=C(O)/C=C/C(=O)O` it was 0.597.
Next, `CCCCCCCCCCCCCCCC(=O)OC/C=C(C)/C=C/C=C(C)/C=C/C1=C(C)CCCC1(C)C`: -0.008; `O=C(CCCN1CC=C(n2c(O)nc3ccccc32)CC1)c1ccc(F)cc1`: -6.32.
In the case of `CCCc1cc(C(N)=S)ccn1` it was 3.08.
For `O=C(O)[C@H](O)[C@@H](O)[C@H](O)[C@H](O)CO`, the B-score came out at 0.99.
In the case of `CCCCOc1ccc(C(=O)CCN2CCCCC2)cc1` [130801-L6] it was -2.14; in that of `CCCCOc1ccc(C(=O)CCN2CCCCC2)cc1` [130801-L5], -1.2; in that of `N=C(N)c1ccc(OCCCCCOc2ccc(C(=N)N)cc2)cc1`, 15.2.
`CC(C)(O/N=C(\C(=O)N[C@@H]1C(=O)N2C(C(=O)O)=C(C[n+]3ccccc3)CS[C@H]12)c1csc(N)n1)C(=O)O`: the B-score worked out at 1.87.
Next, `CN[C@H](CC(C)C)C(=O)N[C@H]1C(=O)N[C@@H](CC(N)=O)C(=O)N[C@H]2C(=O)N[C@H]3C(=O)N[C@H](C(=O)N[C@H](C(=O)O)c4cc(O)cc(O)c4-c4cc3ccc4O)[C@H](O)c3ccc(c(Cl)c3)Oc3cc2cc(c3O[C@@H]2O[C@H](CO)[C@@H](O)[C@H](O)[C@H]2O[C@H]2C[C@](C)(N)[C@H](O)[C@H](C)O2)Oc2ccc(cc2Cl)[C@H]1O`: -0.857; `Oc1ccc2c3c1O[C@H]1[C@@H](O)CC[C@@]4(O)[C@@H](C2)N(CC2CCC2)CC[C@]314`: 0.0386.
In the case of `CN1CCC(=C2c3ccccc3Sc3ccccc32)CC1` it was -1.07.
`CN/C(=C\[N+](=O)[O-])NCCSCc1ccc(CN(C)C)o1`: the B-score was 14.6.
Next, `CN/C(=C/[N+](=O)[O-])NCCSCc1ccc(CN(C)C)o1`: -2.02.
Next, `CN/C(=C\[N+](=O)[O-])NCCSCc1csc(CN(C)C)n1`: -0.177; `COC(=O)/C=C/C(=O)OC`: 1.25; `Nc1ccc(S(=O)(=O)Nc2ccc(Cl)nn2)cc1`: 1.1.
Compound `COc1ccc(NS(=O)(=O)c2ccc(N)cc2)nn1` gave a B-score of 4.49.
As for `COc1cc(NS(=O)(=O)c2ccc(N)cc2)ncn1`, the B-score came to 3.08.
Regarding `CNC[C@H](O)[C@@H](O)[C@H](O)[C@H](O)CO` [757068-L1], the B-score is recorded as -0.164.
In turn, `Cc1scc2c1N(C(=O)CN1CCN(C)CC1)c1ccccc1NC2=O` registered a B-score of -4.76.
Regarding `N#Cc1nn(-c2c(Cl)cc(C(F)(F)F)cc2Cl)c(N)c1S(=O)C(F)(F)F` (stereo not drawn), the B-score was determined as 0.119.
Next, `OC[C@@H]1CC[C@H](n2cnc3c(O)ncnc32)O1`: 0.384; `C#C[C@]1(O)CCC2C3CCC4=CC(=O)CC[C@@H]4C3CC[C@@]21C` (stereo partly drawn): 0.0185; `C#C[C@]1(O)CCC2C3CCC4=CC(=O)CC[C@@H]4C3CCC21CC` (stereo partly drawn): -1.87.
Next, `C#C[C@]1(O)CC[C@H]2[C@@H]3CCC4=CC(=O)CC[C@@H]4[C@H]3CC[C@@]21C`: 5.5.
In the case of `CO/N=C(\C(=O)N[C@@H]1C(=O)N2C(C(=O)O)=C(CSc3nc(=O)c(=O)[nH]n3C)CS[C@H]12)c1csc(N)n1` it was -0.496; in that of `CC(C[N+](C)(C)C)OC(N)=O` (stereo not drawn), 1.72.
For the compound `CC(=O)[C@H]1CCC2C3CC=C4C[C@@H](O)CC[C@]4(C)C3CC[C@@]21C` (stereo partly drawn), the B-score was -1.35.
For `N=C(N)c1ccc(N=NNc2ccc(C(=N)N)cc2)cc1`, the B-score is on record as 9.37.
In the case of `Nc1c2ccccc2nc2ccccc12` it was -0.407; in that of `CC(=O)c1ccc2c(c1)N(CCCN(C)C)c1ccccc1S2`, 0.888.
Next, `COc1cc(C(=O)NCCCCCC(=O)O)cc(OC)c1OC`: -2.61; `CC1=C(/C=C/C(C)=C/C=C/C(C)=C\C(=O)O)C(C)(C)CCC1`: 1.46; `NC(=O)c1cc[n+](CC2=C(C(=O)O)N3C(=O)[C@@H](NC(=O)Cc4cccs4)[C@H]3SC2)cc1`: 0.071.
In the case of `CCC(C)n1ncn(-c2ccc(N3CCN(c4ccc(OCC5COC(Cn6cncn6)(c6ccc(Cl)cc6Cl)O5)cc4)CC3)cc2)c1=O` (stereo not drawn) it was -1.07; in that of `CC(C)N1CCN(c2ccc(OC[C@H]3CO[C@](Cn4cncn4)(c4ccc(Cl)cc4Cl)O3)cc2)CC1`, 2.03.
`CCC(C)n1ncn(-c2ccc(N3CCN(c4ccc(OC[C@H]5CO[C@](Cn6cncn6)(c6ccc(Cl)cc6Cl)O5)cc4)CC3)cc2)c1=O` (stereo partly drawn): the B-score is on record as 5.45.
For the compound `O=c1[nH]c(=O)c2ccccc2o1`, the B-score is listed as 1.88.
Compound `C(=C\c1ccccc1)/CN1CCN(C(c2ccccc2)c2ccccc2)CC1` [255681-L2] yielded a B-score of 0.414.
Compound `Cc1cn[nH]c1` [285621-L4] had a B-score of 2.94.
As to `Cc1cc(-c2ccc(/N=N/c3ccc4c(S(=O)(=O)O)cc(S(=O)(=O)O)c(N)c4c3O)c(C)c2)ccc1/N=N/c1ccc2c(S(=O)(=O)O)cc(S(=O)(=O)O)c(N)c2c1O`, the B-score turned out to be 11.
The compound `CN(C)CC(c1ccc(O)cc1)C1(O)CCCCC1` (stereo not drawn) showed a B-score of -2.24.
Next, `Nc1nc(O)c2nc(CNc3ccc(C(=O)N[C@@H](CCC(=O)O)C(=O)O)cc3)cnc2n1` [131189-L3]: -0.599.
